According to publication PMC5540273 (PLoS ONE, 2017):

tested on: T1, SNARK; conditions: concentration: 1 μM, replicates: in singlicate; n = 1
T1 construct: gene NUAK2
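Further: KINOMEscan kinase panel screen.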

| Compound | %Inh |
| --- | --- |
| c1ccc(Oc2ccc(Nc3ccnc4cc(-c5ccc(CNCCN6CCOCC6)o5)ccc34)cc2)nc1 [GW567145] | 6% |
| Cn1cc(-c2[nH]c3cc(NC(=O)[C@H](N)C4CCCCC4)cc4c3c2C=NNC4=O)cn1 | 97.9% |
| O=C(Nc1cccc(-c2nn3ccccc3c2-c2ccnc(Nc3cccc(F)c3)n2)c1)c1c(F)ccc(F)c1Cl [GSK357952] | 4% |
| Cc1ccc(C)c(NC(=O)NC2CCN(c3ccnc(Nc4ccc(F)cc4)n3)C2)c1 (stereo not shown) [GSK1379720] | 0% |
| O=C(Nc1n[nH]c2cc(-c3ccoc3)ccc12)C1CC1 [SB-738481] | 25% |
| COc1cccc(C(=O)Nc2cccc(Oc3ccc4nc(NC(=O)C5CC5)cn4n3)c2)c1 | 5% |
| Cc1ccc(S(=O)(=O)Nc2ccc(Nc3nccc(Nc4cccc5[nH]ncc45)n3)cc2)cc1 [GSK581271] | 0% |
| CN(C)Cc1ccc(-c2ccc3c(Nc4ccc(Oc5ccccn5)cc4)ccnc3c2)o1 [GW567148] | 12% |
| Nc1ncc(-c2ccc3nccc(-c4ccncc4)c3c2)cc1S(=O)(=O)N1CCOCC1 [GSK1627798] | 8% |
| CC(=O)Nc1nc2cnc(Nc3cc(NC(=O)c4cccc(C5(C#N)CC5)c4Cl)ccc3C)nc2s1 | 0% |
| Cl.Cl.NCC(NC(=O)c1cc(-c2ccccc2)c(-c2ccnc3[nH]ccc23)s1)c1ccccc1 (stereo not shown) [GSK1321561] | 50% |
| COc1cccc(C2=C(Nc3ccc(Cl)c(C(=O)O)c3)C(=O)NC2=O)c1 [SB-390769] | 100% |
| O=c1[nH]cc(-c2ccc(N3CCOCC3)cc2)c2sc(-c3cn[nH]c3)cc12 [GSK2276055] | 15% |
| Cn1cc(-c2ccc3c(c2)CCN3C(=O)Cc2cccc(F)c2)c2c(N)ncnc21 [GSK2603358] | 10% |
| CN1CCN(CCCNc2nccc(-c3c(-c4ccc(F)cc4)nn4cc(C(F)(F)F)ccc34)n2)CC1 [GW621581] | 0% |
| Cc1ccc(C(=O)Nc2ccc(Nc3ccnc4cc(-c5nccs5)ccc34)cc2O)cc1.Cl [GW494702] | 10% |
| CC(C)(C)c1ccc2nccc(Nc3cccc(O)c3)c2c1 [GW856795] | 0% |
| Nc1n[nH]c2cnc(-c3ccccc3)cc12 [SB-642124] | 60% |
| CCc1ccc(-c2ccc3c(c2)-c2c(cnn2C)S(=O)(=O)N3C)cc1 | 8% |

| Compound | %Inh |
| --- | --- |
| O=C(Nc1n[nH]c2nc(-c3ccc(O)cc3)ccc12)C1CC1 [SB-710363] | 0% |
| CC(=O)N1CCN(c2ccc(Nc3nccc(-c4sc(C(C)C)nc4-c4cccc(NS(=O)(=O)c5cccc(Cl)c5)c4)n3)cn2)CC1 [GSK1660437] | 17% |
| c1ccc(-c2n[nH]cc2Nc2ccnc3ccccc23)nc1 [GW694077] | 27% |
| Oc1cc(Nc2ccnc3cc(I)ccc23)ccc1F [GW552771] | 0% |
| COc1ccc(Nc2nccc(N3CCC(NC(=O)Nc4cccc(OC)c4)C3)n2)cc1 (stereo not shown) [GSK1379742] | 0% |
| COc1cc(Nc2nccc(-c3c(-c4cccc(NC(=O)c5c(F)cccc5F)c4)nn4ccccc34)n2)cc(OC)c1OC [GSK323521] | 40% |
| c1ccc(-c2cnc3nccnn23)cc1 [AH20685] | 0% |
| C[C@@H](Oc1cc(-n2cnc3cc(-c4ccnc(NCCS(C)(=O)=O)c4)ccc32)sc1C(N)=O)c1ccccc1Cl [GSK907232] | 95.4% |
| COc1cc(Nc2ncc3c(C)nc(-c4cc5ccccc5[nH]4)n3n2)cc(OC)c1OC [GW869516] | 9% |
| Cl.c1ccc(-c2ccc3c(Nc4ccc5[nH]ncc5c4)ccnc3c2)nc1 [GW440137] | 20% |
| Cl.c1ccc(-c2ccc3c(Nc4ccc5[nH]ccc5c4)ccnc3c2)nc1 [GW440138] | 4% |
| Cl.NC(=O)c1cccc(Nc2nccc(Nc3ccc(Oc4c(Cl)cccc4Cl)c(Cl)c3)n2)c1 [GW659009] | 1% |
| O=C(Nc1ccccc1F)NC1CCN(c2ccnc(Nc3ccc(F)cc3)n2)CC1 [GSK1379800] | 0% |
| COc1ccc(-c2coc3ccc(-c4nnc(SCc5ccc(OC)c(C(F)(F)F)c5)o4)cc23)cc1 | 35% |
| Clc1ccc(-c2nn3ncccc3c2-c2ccnc(Nc3ccc4c(c3)OCCO4)n2)cc1 [GW829116] | 0% |
| CC(C)c1nc(-c2cccc(NS(=O)(=O)c3c(F)cccc3F)c2F)c(-c2ccnc(Nc3ccc(N4CCOCC4)nc3)n2)s1 [GSK2008607] | 29% |
| C[C@@H]1CC[C@@H](C(=O)Nc2ccccc2)CN1c1cc(-c2ccc3c(N)n[nH]c3c2)nc(N)n1 [GSK2286062] | 11% |
| COc1ccc(CNC(=O)NC2CCN(c3ccnc(Nc4ccc(F)cc4)n3)CC2)cc1 [GSK1379788] | 0% |
